Screens (PubChem)
This is a sample that favours compounds with a hit; in the whole collection about 3.8% have one here.
HSF-1 act: HSF-1 activators, primary screen, NIH3T3-HGL cells, MG132 stress, luminescence, single point; NIH3T3-HGL HSF-1 luciferase reporter, 8 h; 100% = twice DMSO control signal; activation, % at 9 µM; 1.7% of 300,000 active;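 active means mean replicate activation of at least 50% with a set share of replicates each reaching 50%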;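 further: 0% = median of the neutral control wells and 100% = twice that signal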
NALP1 inh: NALP1 inflammasome inhibitors in reconstituted yeast, colorimetric, S. cerevisiae, triplicate retest; S. cerevisiae NALP1/ASC/caspase-1 growth, X-gal OD620, 72 h; inhibition, % at 10 µM; 0.61% of 280,000 active; in the data active means inhibition mostly above about 24%, no sharp cut-off; inactive means mostly below about 32%
HSF1 inhib: HSF1 inhibitors in luciferase reporter cells, primary screen, cell-based, NIH3T3, luminescence; NIH3T3-HGL HSE-luciferase, MG132-induced, luminescence 8 h; hits give low values; activity change, negative = inhibition, % at 7.5 µM (by protocol); 0.77% of 300,000 active; AID 2098, 2009;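 active means more than half of replicate wells show activity change below -50%, luminescence cut by over half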;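 further: luciferase reports HSF-1 transcriptional activity via heat shock element; 0% = median of DMSO wells and -100% = zero luminescence signal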
Hsp70 activator: Hsp70 transcriptional activators, primary screen, cell-based, HeLa, Hsp70 promoter luciferase, luminescence, 10 µM | HeLa Hsp70 promoter luciferase reporter; scaled: vehicle 0, proteasome-inhibitor control 100% | activation, % at 10 µM | 0.04% of 200,000 active;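 active means activation above the mean across all tested compounds plus 3 SD, cutoff set per campaign, cut at about 5.5% in these data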;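 further: 100% = MG132 at 30 µM as the positive control and 0% = DMSO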
HSP90 refold inh: HSP90 inhibitors, primary screen, cell lysate, luminescence; Heat shock protein HSP 90 (rabbit reticulocyte lysate; luciferase refolding); Rabbit reticulocyte lysate, luciferase refolding luminescence, 3 h; inhibition, % at 5.6 µM; 0.91% of 290,000 active; AID 1789, 2009;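 active means inhibition above the screen-wide mean plus 3 SD, computed separately per campaign, cut at about 16% in these data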;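 further: 0% = DMSO wells and 100% = 60 µM geldanamycin wells; inhibitors lower the luminescence because luciferase stays unfolded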
p-CIP stab down: p/CIP-EGFP fusion destabilizers, primary screen, fluorescence, F442A cells; Q05BA5; decrease of EGFP signal, % at 10 µM; 0.01% of 290,000 active; 16 h;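 active means EGFP signal decrease of at least 30% at 10 µM or well 3 SD below plate mean, unless failing retest; inactive means the rest, including hits failing retest or dose response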
* marks the source's active call; other numbers are inactive results; ? = inconclusive; · = no result given.

SMILES	HSF-1 act	NALP1 inh	HSF1 inhib	Hsp70 activator	HSP90 refold inh	p-CIP stab down
CNC(=O)C1C(=S)NC(N)=C(C#N)C1c1ccccc1 (stereo not drawn)	-75	11	-72*	0	2	-56
Cc1ccnc(-n2c(C)cc(C=O)c2C)c1	13	-2	15	0	-2	-14
CSc1nsc(SCC(=O)Nc2ccc3c(c2)OCCO3)n1	55*	27	24	0	4	2
O=C(Nc1ccc2c(c1)CCC2)c1cc2ccccc2o1	63*	-1	26	0	4	-10
CCN(c1ccccc1)S(=O)(=O)c1cc(NC(=O)Nc2ccccc2C#N)ccc1Cl	59*	46	17	0	2	-18
Cc1cc(OCCCC(=O)N2CCCCC2)cc(C)c1Cl	-12	21*	3	-1	1	-2
O=C1c2ccccc2C(=O)N1CCSc1ccccc1	103*	1	65	1	1	-6
O=C(O)c1cccc(NC(=O)c2ccccc2NC(=O)c2ccccc2F)c1	-74	10	-68*	·	0	0
Cn1c(CSc2nc3ccccc3s2)nc2ccccc21	76*	39	60	0	0	-8
C/C(=N\NC(=O)c1ccc(Cl)c(Cl)c1)c1ccc(Br)s1	-12	30	-2	0	-3	-8
COc1ccc(CNC(=O)c2cnc3scc(C)n3c2=O)cc1	-78	·	-70*	0	-4	6
Cc1ccccc1C(=O)NC(=S)Nc1sc2c(c1C#N)CCC(C)C2 (stereo not drawn)	12	-14	5	0	0	-3
CN1CCc2c(sc(/N=C/c3cc(Cl)ccc3O)c2C#N)C1	-60	19	-52*	·	16	-5
CCc1ccc(NC(=S)Nc2ccc(S(=O)(=O)Nc3ncccn3)cc2)cc1	-51	18	-56*	0	0	-18
CC(C)N1CCc2c(sc(NC(=O)Cc3ccccc3)c2C(N)=O)C1	-4	8	-4	·	-1	4
O=C(NC1CCCCC1)C(c1ccncc1)N(Cc1ccc(F)cc1)C(=O)c1ccccn1 (stereo not drawn)	7	22	4	·	1	-13
O=C(NCCCl)NNc1c(Cl)cc(Cl)cc1Cl	·	31*	·	0	1	-1
O=S(=O)(Cc1ccccc1)N1CCn2c(nc3ccccc32)C1	-4	41*	14	0	-4	7
COc1ccc(S(=O)(=O)N2CCOC2CNC(=O)C(=O)NCc2ccco2)cc1 (stereo not drawn)	18	·	1	·	-5	-9
O=C(Nc1nccs1)c1ccc(COc2ccc(F)cc2)o1	?	7	24	0	4	-5
Cn1c2c(c(=O)n(C)c1=O)C(c1ccccc1Cl)C(C#N)=C(N)O2 (stereo not drawn)	-4	·	-8	·	4	4
CCOc1ccccc1NC(=S)NC(=O)C1CC1	-4	26*	-13	·	2	-11
Cc1nnc(SCC(=O)Nc2nccs2)n1C(C)C	4	17	-6	·	-1	-8
CC(C)(C)OC(=O)N1CCN(C(=O)Nc2ccc3c(c2)OCCO3)CC1	-20	9	-25	1	5	-2
CCn1c(COc2ccc(C)cc2)nnc1SCC(=O)Nc1ccc2c(c1)OCCO2	-76	30	-71*	0	-2	-8
SMILES	HSF-1 act	NALP1 inh	HSF1 inhib	Hsp70 activator	HSP90 refold inh	p-CIP stab down
Cc1ccc(OCC(=O)Nc2ccc3c(c2)nc(CCN2CCCCC2)n3C)cc1	76*	23	61	·	0	7
Cc1c(Cl)cccc1NC(=O)c1ccccc1-c1ccccc1C(=O)O	3	1	-3	·	2	2
O=C(/C=C/c1ccccc1[N+](=O)[O-])c1ccccc1Br	65*	3	43	0	6	2
O=C(N/N=C/c1ccco1)C(O)C(O)C(=O)N/N=C/c1ccco1 (stereo not drawn)	7	5	-1	·	1	0
Nc1nc(NCc2ccco2)nc(NC2CCCCC2)c1[N+](=O)[O-]	-79	-16	-72*	·	3	-8
Cc1ccc(-c2cc(-c3ccccc3)no2)c(O)c1	6	27	14	0	16	-13
Cc1cc(N/C=C/C(=O)c2cccs2)ccc1F	64*	9	37	0	3	-47
